Calls of active or inactive are those of the source.

The source of these data is PubChem BioAssay.

Experiment [1] in a line: small molecules captured by biotinylated probe aFSTL3 – biochemical, small-molecule microarray, fluorescence 635/667, stem cell growth factor project, primary screen (AID 1064).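 Note: measures binding of the biotinylated anti-FSTL3 antibody to printed compounds.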 The note with it: higher = more signal.
The nature of experiment [2]: binders from COS7 lysate, DM2A8 probe, primary screen, torsin A project, cell lysate, small-molecule microarray, fluorescence 635/667 (AID 1065). The note with it: higher = more signal, COS7 lysate expressing mutant human TOR1A.
A short description of experiment [3]: small molecules captured by biotinylated probe aFGF2 – biochemical, small-molecule microarray, fluorescence 635/667, stem cell growth factor project, primary screen (AID 1067).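 Note: measures binding of biotinylated aFGF2 protein to printed compounds on slides; z-score merges feature fluorescence and signal-to-noise across triplicate slides.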 The note with it: higher = more signal.
Experiment [4] can be described thus: small molecules captured by biotinylated probe aFGF10 – biochemical, small-molecule microarray, fluorescence 635/667, stem cell growth factor project, primary screen (AID 1071).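 Note: score merges 667 nm spot intensity and signal to noise from triplicate slides.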 The note with it: higher = more signal.
Experiment [5] deals with Neurogenic locus notch homolog protein 2 (Homo sapiens) (UniProt Q04721). Description: small molecules binding Notch2 protein – biochemical, small-molecule microarray, 635 nm fluorescence, stem cell growth factors, primary screen (AID 1073). The settings on record: higher = more signal.
Experiment [6] addresses Pro-neuregulin-1, membrane-bound isoform (Homo sapiens) (UniProt Q02297). Briefly: small molecules binding neuregulin-1 protein – biochemical, small-molecule microarray, fluorescence 635/667, psychiatric disease protein project, primary screen (AID 1075).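 Note: score combines 667 nm spot fluorescence with signal to noise.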 The settings on record: NRG1 binding, 635 nm fluorescence, higher = more signal.
In experiment [7] the test system is Neuregulin-1 EGF-like domain. Briefly: small molecules binding NRG1 EGF domain – biochemical, small-molecule microarray, 635 nm fluorescence, primary screen (AID 1081).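 Note: binding of the protein to compounds printed on small-molecule microarray slides.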 The note with it: higher = more signal.
A short description of experiment [8]: FRG1 expression reporter modulators in myotubes – cell-based, C2C12 myotubes, firefly/Renilla luciferase, luminescence, FRG1 inhibition for FSHD, primary screen (AID 1084). The settings on record: FRG1 promoter luciferase, higher = more signal, called active from +8 up or from −8 down.
Experiment [9] in a line: small molecules captured by biotinylated probe aFST – biochemical, small-molecule microarray, fluorescence 635/667, stem cell growth factor project, primary screen (AID 1086).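 Note: score merges 667 nm fluorescence with signal-to-noise of each printed compound spot.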 The settings on record: higher = more signal.
A short description of experiment [10]: binders of probe aHhip on microarray, primary screen, stem cell growth factor project, biochemical, small-molecule microarray, fluorescence 635/667 (AID 1087).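 Note: score merges spot fluorescence at 667nm with spot signal to noise ratio.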 The note with it: higher = more signal.
In experiment [11] the test system is PRMT1 (protein arginine N-methyltransferase 1). Briefly: small molecules binding arginine methyltransferase PRMT1 – biochemical, small-molecule microarray, 635 nm fluorescence, primary screen (AID 1088).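 Note: binding of Prmt1 protein to compounds spotted on small-molecule microarray slides.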 The settings on record: higher = more signal.
The nature of experiment [12]: growth effects on S. cerevisiae YJM789 – YJM789 clinical isolate, OD600, 24 h, basal, primary screen (AID 1089).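 Note: growth of clinical yeast isolate S. cerevisiae YJM 789 seeded 1000 cells per well; test concentration not given here.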 The settings on record: higher = more signal, called active from +8 up or from −8 down.
The nature of experiment [13]: S. pombe growth modifiers, basal conditions – strain 972, OD600, 24 h, no modulator, primary screen (AID 1090).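 Note: basal condition with compound alone and no growth modifier present; test concentration not given here.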 The note with it: S. pombe 972 growth, higher = more signal, called active from +8 up or from −8 down.
Experiment [14] can be described thus: budding yeast growth modifiers under rapamycin – strain BY4716, OD600, 96 h, primary screen (AID 1091). Note: test concentration not given here. The settings on record: S. cerevisiae BY4716 + rapamycin, higher = more signal, called active from +8 up or from −8 down.
For experiment [15], the target named is Torsin-1A-interacting protein 2 (Homo sapiens) (UniProt Q8NFQ8). Description: small molecules binding lysate-expressed LULL1 – cell lysate, human LULL1 lysate, 635/667 nm fluorescence, primary screen (AID 1092).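 Note: probe is lysate of COS7 cells overexpressing human LULL1; score merges per-feature 667 nm fluorescence with signal-to-noise.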 The settings on record: small-molecule microarray, hLULL1 lysate binding, 635 nm fluorescence; higher = more signal.
Torsin-1A-interacting protein 2 (Homo sapiens), sequence (Q8NFQ8 whole entry, looked up): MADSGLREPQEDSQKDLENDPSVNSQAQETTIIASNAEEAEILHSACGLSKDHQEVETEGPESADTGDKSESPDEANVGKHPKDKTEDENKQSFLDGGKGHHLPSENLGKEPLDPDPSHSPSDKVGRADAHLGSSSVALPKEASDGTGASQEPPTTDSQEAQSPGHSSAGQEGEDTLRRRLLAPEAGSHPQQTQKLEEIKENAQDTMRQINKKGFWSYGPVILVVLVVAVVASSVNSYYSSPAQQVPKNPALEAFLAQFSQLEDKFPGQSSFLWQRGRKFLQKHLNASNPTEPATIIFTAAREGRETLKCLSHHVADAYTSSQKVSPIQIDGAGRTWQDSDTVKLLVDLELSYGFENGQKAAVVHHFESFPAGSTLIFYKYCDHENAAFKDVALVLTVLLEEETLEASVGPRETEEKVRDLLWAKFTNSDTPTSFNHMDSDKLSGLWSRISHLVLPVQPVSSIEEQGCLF
Experiment [16] is described as follows: optical density change of DRC41 E. coli – strain DRC41, OD650, 24 h, E. coli filamentation project, primary screen (AID 1093).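 Note: MC1000 strain lacking acrAB efflux and sulA so SOS filamentation is blocked; test concentration not given here.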 The settings on record: E. coli DRC41 growth, higher = more signal, called active from +8 up or from −8 down.
Experiment [17] in a line: probe aLefty2 binding to arrayed compounds – biochemical, biotinylated probe, 635/667 nm fluorescence, primary screen (AID 1094).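 Note: score merges spot fluorescence near 667 nm with spot signal-to-noise ratio.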 The settings on record: small-molecule microarray, higher = more signal.
Experiment [18] relates to Noggin (protein binding on small-molecule microarray). Briefly: small molecules binding Noggin protein – biochemical, 635/667 nm fluorescence, primary screen (AID 1095).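 Note: score merges 667 nm feature fluorescence with signal to noise over triplicate slides.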 The note with it: 635 nm fluorescence, higher = more signal.
Experiment [19] deals with Neurogenic locus notch homolog protein 3 (Homo sapiens) (UniProt Q9UM47). Description: small molecules binding NOTCH3 protein – biochemical, 635/667 nm fluorescence, primary screen (AID 1096). The settings on record: small-molecule microarray, 635 nm fluorescence, higher = more signal.
Neurogenic locus notch homolog protein 3 (Homo sapiens), sequence (Q9UM47 whole entry, looked up): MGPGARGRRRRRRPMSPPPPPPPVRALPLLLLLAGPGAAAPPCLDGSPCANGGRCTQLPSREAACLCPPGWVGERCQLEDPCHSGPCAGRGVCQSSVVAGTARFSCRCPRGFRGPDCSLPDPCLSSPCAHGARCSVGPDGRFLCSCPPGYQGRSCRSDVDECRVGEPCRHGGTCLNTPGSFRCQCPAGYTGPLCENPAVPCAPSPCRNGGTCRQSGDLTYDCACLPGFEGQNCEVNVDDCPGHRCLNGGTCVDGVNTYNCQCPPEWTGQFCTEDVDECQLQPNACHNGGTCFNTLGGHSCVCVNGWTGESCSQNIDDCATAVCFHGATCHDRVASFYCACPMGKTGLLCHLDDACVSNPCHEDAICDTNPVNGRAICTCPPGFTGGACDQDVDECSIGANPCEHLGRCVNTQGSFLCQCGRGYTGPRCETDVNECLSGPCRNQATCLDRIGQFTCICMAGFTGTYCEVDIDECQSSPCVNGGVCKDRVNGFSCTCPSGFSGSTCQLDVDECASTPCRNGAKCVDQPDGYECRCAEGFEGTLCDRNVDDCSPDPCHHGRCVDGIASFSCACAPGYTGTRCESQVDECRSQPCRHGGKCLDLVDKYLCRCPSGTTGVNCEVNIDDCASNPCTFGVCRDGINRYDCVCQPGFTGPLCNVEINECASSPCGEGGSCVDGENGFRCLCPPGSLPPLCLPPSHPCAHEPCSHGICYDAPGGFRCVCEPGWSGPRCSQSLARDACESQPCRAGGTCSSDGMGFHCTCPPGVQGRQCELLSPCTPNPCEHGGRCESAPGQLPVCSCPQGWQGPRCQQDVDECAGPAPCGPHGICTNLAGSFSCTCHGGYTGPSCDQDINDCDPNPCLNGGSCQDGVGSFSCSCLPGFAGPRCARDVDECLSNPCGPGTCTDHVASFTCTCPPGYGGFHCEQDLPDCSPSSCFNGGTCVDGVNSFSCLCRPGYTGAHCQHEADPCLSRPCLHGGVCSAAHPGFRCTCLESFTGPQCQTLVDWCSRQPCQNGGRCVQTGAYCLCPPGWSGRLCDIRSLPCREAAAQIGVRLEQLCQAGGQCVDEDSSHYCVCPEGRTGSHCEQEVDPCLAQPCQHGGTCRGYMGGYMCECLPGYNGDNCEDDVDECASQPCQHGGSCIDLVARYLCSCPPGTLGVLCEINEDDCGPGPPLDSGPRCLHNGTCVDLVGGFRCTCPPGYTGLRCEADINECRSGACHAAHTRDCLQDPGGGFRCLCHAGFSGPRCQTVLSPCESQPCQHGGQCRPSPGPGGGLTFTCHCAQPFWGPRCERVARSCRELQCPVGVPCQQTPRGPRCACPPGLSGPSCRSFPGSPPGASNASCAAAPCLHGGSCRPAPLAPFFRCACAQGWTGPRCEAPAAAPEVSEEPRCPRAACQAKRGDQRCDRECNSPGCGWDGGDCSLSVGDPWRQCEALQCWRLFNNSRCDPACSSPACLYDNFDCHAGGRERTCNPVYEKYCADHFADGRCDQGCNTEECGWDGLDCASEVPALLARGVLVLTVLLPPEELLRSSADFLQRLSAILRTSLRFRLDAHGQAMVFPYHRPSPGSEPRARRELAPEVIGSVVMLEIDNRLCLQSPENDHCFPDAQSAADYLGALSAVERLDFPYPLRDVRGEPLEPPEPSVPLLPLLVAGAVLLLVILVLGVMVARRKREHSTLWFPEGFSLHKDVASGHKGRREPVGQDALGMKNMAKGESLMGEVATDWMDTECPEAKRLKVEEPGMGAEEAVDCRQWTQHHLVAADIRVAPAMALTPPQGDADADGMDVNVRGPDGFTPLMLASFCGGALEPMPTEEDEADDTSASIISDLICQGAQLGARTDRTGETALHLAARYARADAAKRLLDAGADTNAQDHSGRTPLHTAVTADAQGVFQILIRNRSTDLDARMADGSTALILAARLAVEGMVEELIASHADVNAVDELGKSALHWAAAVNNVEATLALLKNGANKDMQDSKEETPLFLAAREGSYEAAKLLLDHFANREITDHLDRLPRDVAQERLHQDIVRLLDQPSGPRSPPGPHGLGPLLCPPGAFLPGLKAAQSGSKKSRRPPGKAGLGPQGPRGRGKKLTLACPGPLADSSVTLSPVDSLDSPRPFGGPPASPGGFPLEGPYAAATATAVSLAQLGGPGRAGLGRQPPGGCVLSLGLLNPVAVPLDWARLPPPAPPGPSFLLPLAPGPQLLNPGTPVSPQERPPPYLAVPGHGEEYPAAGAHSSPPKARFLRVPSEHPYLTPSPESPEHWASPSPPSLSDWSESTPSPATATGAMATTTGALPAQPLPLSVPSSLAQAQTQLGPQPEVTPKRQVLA
The nature of experiment [20]: probe aEGFR binding to arrayed compounds – biochemical, biotinylated probe, 635/667 nm fluorescence, primary screen (AID 1097).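 Note: probe is a biotinylated anti-EGFR antibody binding compounds printed on slides; score combines fluorescence near 667 nm and signal to noise of each spot.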 The note with it: small-molecule microarray, higher = more signal.

Pro-neuregulin-1, membrane-bound isoform (Homo sapiens), sequence (Q02297 whole entry, looked up, the tested form may be a part, canonical isoform): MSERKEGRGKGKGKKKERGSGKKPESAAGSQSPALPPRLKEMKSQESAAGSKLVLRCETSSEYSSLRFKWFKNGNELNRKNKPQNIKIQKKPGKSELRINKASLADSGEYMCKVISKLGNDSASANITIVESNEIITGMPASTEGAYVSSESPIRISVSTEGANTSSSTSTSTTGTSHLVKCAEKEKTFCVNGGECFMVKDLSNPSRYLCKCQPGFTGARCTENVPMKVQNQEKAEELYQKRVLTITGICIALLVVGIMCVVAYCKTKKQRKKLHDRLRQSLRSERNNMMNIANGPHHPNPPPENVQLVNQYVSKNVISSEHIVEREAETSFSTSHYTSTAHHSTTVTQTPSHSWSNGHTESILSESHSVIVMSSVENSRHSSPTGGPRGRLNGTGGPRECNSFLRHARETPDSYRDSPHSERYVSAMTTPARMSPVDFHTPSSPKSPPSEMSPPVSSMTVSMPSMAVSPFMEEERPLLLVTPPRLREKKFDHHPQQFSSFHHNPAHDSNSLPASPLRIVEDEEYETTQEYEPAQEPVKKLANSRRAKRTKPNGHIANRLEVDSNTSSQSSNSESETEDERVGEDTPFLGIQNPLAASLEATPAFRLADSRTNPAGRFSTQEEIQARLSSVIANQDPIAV

Turning to `O=C(O)[C@@]1(CCS(=O)(=O)c2ccccc2)COC(c2ccc(OCCCO)cc2)=N1`, the composite z-score in experiment [1] is 0.803; in [2], -0.715; in experiment [3], -0.196; in experiment [4], -0.0573; in experiment [5], -0.243; in experiment [6], 0.964. In addition, the composite z-score in experiment [7] is 1.35; in experiment [9], -0.0694; in experiment [10], 0.35; in [11], -0.16; in experiment [15] it was 2.76; in experiment [17], 0.188. For the same compound, the composite z-score is -0.754 in [18], -0.395 in experiment [19] and -0.0828 in [20]. Besides, the z-score is 0.143 (inactive) in experiment [8]; 0.608 (inactive) in experiment [12]; -2.3 (inactive) in experiment [13]; -0.717 (inactive) in experiment [14]; -0.16 (inactive) in [16].
Consider `O=C1OCC=C[C@H]2OC34C=CCN(c5ccc6ccccc6c5)C(=O)[C@H]3N(CCCCCCO)C(=O)[C@@H]4[C@@H]12` (stereo not given in full), for which the composite z-score is 0.787 in experiment [1]; 1.94 in experiment [2]; -0.133 in [3]; -0.566 in experiment [4]; -1.15 in [5]; 0.781 in [6]. In addition, the composite z-score is 1.57 in [7]; -0.302 in [9]; -0.226 in experiment [10]; -0.518 in experiment [11]; 2.62 in experiment [15]; -0.0493 in experiment [17]. Moreover, the composite z-score in experiment [18] is -1.33; in experiment [19] it was -0.435; in experiment [20], -0.256. Further, the z-score in experiment [8] was 0.78 (inactive); in [12], -0.966 (inactive); in experiment [13] it was -0.715 (inactive); in experiment [14] it was -0.806 (inactive); in experiment [16], -0.133 (inactive).
Regarding `COCCOC(=O)N1C(=O)[C@@]2(c3cc(C#Cc4ccc(OC)cc4)ccc31)[C@H](c1ccc(O)cc1)N1[C@H](c3ccccc3)[C@H](c3ccccc3)OC(=O)[C@H]1[C@@H]2C(=O)NC[C@H](O)c1ccccc1`, the composite z-score was -0.273 in [1]; 0.101 in experiment [2]; -0.155 in experiment [3]; 0.63 in [4]; 1.29 in experiment [5]; 1.53 in experiment [6]. Moreover, the composite z-score in experiment [7] was 1.34; in [9] it was 0.536; in experiment [10], 0.192; in experiment [11] it was 1.54; in experiment [15], 2.16; in experiment [17], -0.09. The values for the composite z-score in [18], in [19] and in [20] were 1.48, 1.08 and 0.0209, respectively. Also, the z-score is 0.1 (inactive) in experiment [8]; 1.5 (inactive) in experiment [12]; 0.217 (inactive) in experiment [13]; 2.82 (inactive) in experiment [14]; 0.873 (inactive) in experiment [16].
Consider `COc1ccc(C(O)C2C=CC3C(=O)NC(=O)C3N2Nc2ccccn2)c2ccccc12` (stereo not given), for which the composite z-score in experiment [1] was -0.37; in [2], 0.184; in [3], 0.0467; in experiment [4], 0.246; in experiment [5] it was 0.388; in experiment [6], 1. For the same compound, the composite z-score in experiment [7] is 0.741; in [9] it was 0.119; in [10] it was -0.0994; in [11] it was -0.385; in experiment [15], 1.02; in [17] it was -0.132. In addition, the composite z-score is -0.127 in experiment [18], 0.223 in experiment [19] and -0.107 in experiment [20]. In addition, the z-score in experiment [8] is 0.87 (inactive); in experiment [12], -0.327 (inactive); in experiment [13], -0.0861 (inactive); in experiment [14] it was 0.188 (inactive); in experiment [16] it was -0.794 (inactive).
Take `O=C1O[C@@H](c2ccccc2)[C@@H](c2ccccc2)N2[C@@H](c3ccc(OCCO)cc3)[C@]3(C(=O)Nc4ccccc43)[C@@H](C(=O)NC[C@H](O)c3ccccc3)[C@H]12`: the composite z-score in experiment [1] was -0.0164; in experiment [2], 0.0007; in [3], -0.019; in experiment [4], -0.0455; in experiment [5], 1.27; in experiment [6], 1.24. Further, the composite z-score is 1.26 in experiment [7]; 0.322 in experiment [9]; -0.145 in [10]; 1.35 in experiment [11]; 2.44 in experiment [15]; 0.161 in experiment [17]. The composite z-score in experiment [18] amounted to 0.457; in [19], 0.488; in experiment [20], 0.174. In addition, the z-score was -2.2 (inactive) in [8]; 1.63 (inactive) in [12]; 1.59 (inactive) in [13]; 4.14 (inactive) in experiment [14]; -0.46 (inactive) in [16].
